Assay results taken from PubChem BioAssay AID2098 (Broad Institute, 2009).
The campaign covered roughly 300,000 compounds. About 2,300 (0.77%) were called active.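 How the source made its calls: active means more than half of replicate wells show activity change below -50%, luminescence cut by over half; inconclusive means some wells, but at most half, below -50%; inactive means no replicate well below -50%.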 Only a selection was taken, and actives are over-represented in it overall.

experiment: HSF1 inhibitors in luciferase reporter cells, primary screen, cell-based, NIH3T3, luminescence (AID 2098); conditions: NIH3T3-HGL HSE-luciferase, MG132-induced, luminescence 8 h; active compounds read low; screened at 7.5 µM (by protocol);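 further: luciferase reports HSF-1 transcriptional activity via heat shock element; 0% = median of DMSO wells and -100% = zero luminescence signal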

Row | Compound | activity change, negative = inhibition
1 | CCc1ccnc(NC(=O)Nc2ccc(OCc3ccccc3)cc2)c1 | -11.4% (inactive)
2 | CN(CC(=O)NCc1cccnc1)S(=O)(=O)c1cc(Cl)ccc1Cl | 1.42% (inactive)
3 | COC(=O)Cc1[nH]n(-c2nc3ccccc3s2)c(=O)c1C(C)=Nc1ccc(OC)cc1 | -58.9% (active)
4 | COc1ccc(Br)cc1/C=N/NC(=O)c1cccc(S(=O)(=O)N2CCOCC2)c1 | -2.38% (inactive)
5 | Cc1ccn2c(=O)nc(SCC(=O)NCc3ccc(F)cc3)nc2c1 | 4.59% (inactive)
6 | CCN(Cc1ccccc1)C(=O)Cc1ccc(OC)c(S(=O)(=O)N2CCOCC2)c1 | -13.3% (inactive)
7 | O=C(c1ccc(F)c(S(=O)(=O)N2CCOCC2)c1)N(CCc1ccccc1)Cc1ccccc1 | 5.02% (inactive)
8 | OCCCNc1nccc(-c2cc(Nc3cccc(Cl)c3)ncn2)n1 | -63.5% (active)
9 | CC[C@H]1CN2CCc3cc(OC)c(OC)cc3[C@@H]2C[C@@H]1C[C@H]1NCCc2cc(OC)c(OC)cc21 | -74.7% (active)
10 | CN1CCN(C2Cc3ccc(Cl)cc3Sc3ccc(F)cc32)CC1 (stereo not drawn) | -0.795% (inactive)
11 | CSc1ncccc1C(=O)NC1CCCCCC1 | -4.75% (inactive)
12 | CC1(C)S[C@@H]2[C@H](NC(=O)COc3ccccc3)C(=O)N2C1C(=O)OCc1ccccc1 (stereo partly drawn) | 5.03% (inactive)
13 | Cn1c(=N)n(CC(O)c2cccs2)c2ccccc21 (stereo not drawn) | -12.7% (inactive)
14 | CCN(CC(=O)Nc1ccc(NC(C)=O)cc1)C(=O)C1CC(=O)N(Cc2ccc(C)cc2)C1 (stereo not drawn) | -0.586% (inactive)
15 | O=C(CCCO)N/N=C/c1cc(Br)ccc1O | -13.7% (inactive)
16 | O=C(NCCCc1ccccc1)C(=O)NCC1OCCN1S(=O)(=O)c1ccccc1 (stereo not drawn) | 3.32% (inactive)
17 | CC(=O)c1ccc(S(=O)(=O)Nc2ccc(-c3ccc4nncn4n3)cc2)cc1 | 2.56% (inactive)
18 | COC(=O)c1nc(NC(=O)c2ccc(F)cc2)n[nH]1 | 3% (inactive)
19 | Cc1cccc(NC(=O)Nc2ccc(OCc3ccccc3)cc2)n1 | 1.3% (inactive)
20 | Cc1ccc(CSCC(=O)N(C)CC(=O)Nc2ccc(C)cc2)cc1 | -72.3% (active)
21 | N/C(=N\OC(=O)CCC1CCCCC1)c1ccccn1 | 17.7% (inactive)
22 | COc1ccc(C2/C=C\CN(S(=O)(=O)c3cccs3)CC(=O)N2Cc2ccc(F)cc2)cc1 (stereo not drawn) | 3.97% (inactive)
23 | O=C(COC(=O)Cc1c[nH]c2ccccc12)NCCc1ccccc1 | -4.81% (inactive)
24 | CCOc1ccc2nc(NC(=O)c3cc([N+](=O)[O-])ccc3N3CCOCC3)sc2c1 | -61.5% (active)
25 | CCC(C)N(C(=O)CSc1ncnc2c1cnn2-c1ccccc1)C1CCS(=O)(=O)C1 (stereo not drawn) | 0.752% (inactive)
26 | COc1ccc(C(C)NC(=S)NC2CCCCC2)cc1OC (stereo not drawn) | -74.6% (active)
27 | N#CC1=C(N)Oc2n[nH]c(CSc3ccccc3)c2C12C(=O)Nc1ccccc12 (stereo not drawn) | -57.8% (active)
28 | CC(=O)Nc1ccc(NC(=O)C(C)OC(=O)C2CC(=O)N(CCc3ccccc3)C2)cc1 (stereo not drawn) | -2.7% (inactive)
